This is one part of a sample in which hits are shown more often than they occur.
APEX1 inh: blocks human APE1 abasic DNA cleavage | P27695 | recombinant APE1, TAMRA/BHQ-2 abasic DNA cleavage fluorescence | Potency, µM (highest dose often 65.8 µM), for the others: at the top dose activity change, negative = inhibition, hits mostly inhibitors | 350,000 compounds, 0.35% hits;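 further: plate controls were vehicle for no effect and reference inhibitor for full effect; nearly all actives have a fitted effect of over 55% in size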
Target sequence (P27695 whole entry, looked up): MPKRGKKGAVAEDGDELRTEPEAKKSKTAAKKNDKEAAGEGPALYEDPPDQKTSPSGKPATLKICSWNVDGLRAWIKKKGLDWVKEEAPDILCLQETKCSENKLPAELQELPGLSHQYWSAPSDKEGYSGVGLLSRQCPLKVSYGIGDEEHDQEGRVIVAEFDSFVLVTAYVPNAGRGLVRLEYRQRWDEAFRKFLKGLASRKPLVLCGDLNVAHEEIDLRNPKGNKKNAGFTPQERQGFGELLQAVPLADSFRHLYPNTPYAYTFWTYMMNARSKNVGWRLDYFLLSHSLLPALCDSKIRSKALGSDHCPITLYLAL
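Activity was derived from the fluorescence gain between first and third kinetic reads (60 s intervals, ex 525/em 598 nm) after 50 nM THF-abasic TAMRA/BHQ-2 duplex was added to 0.75 nM APE1 preincubated 15 min with compound.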
L3MBTL1 inh-1: L3MBTL1 (human) inhibition. Potency, µM (highest dose often 57.1 µM), for inactives: at the highest dose activity, negative = inhibition, hits mostly inhibitors. AID 485360. 230,000 compounds, 0.66% hits. AlphaScreen L3MBTL1–H3K9me1 peptide binding. Q9Y468; further: on the % scale 0 is the no-effect control and ±100 the full control effect; nearly all actives have a fitted effect of over 60% in size
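First, the protein-peptide complex forms for 30 min at room temperature (L3MBTL1 50 nM, biotinylated H3K9me1 peptide 75 nM). Next, compounds are pin-transferred and incubated 30 min. Finally, AlphaScreen beads are added and read after 30 min.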
JMJD2E inh: inhibitors of human JMJD2E histone demethylase; B2RXH2; JMJD2E catalytic domain, FDH-coupled NADH fluorescence (FDH is formaldehyde dehydrogenase); Potency, µM (series often up to 57.1 µM), inactives show at the top dose activity change, negative = inhibition, hits mostly inhibitors; 230,000 compounds, 1.6% hits; AID 2147; active means well fitted inhibition curve with a large enough effect, not every such curve was filed as active; inconclusive means small, poorly fitted or top-dose-only effect, or another doubt; inactive means no such curve, though single readings can be large or run the other way;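 further: 0% = wells with enzyme and -100% = buffer wells without enzyme; nearly all actives have a fitted effect of over 50% in size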
Target sequence (B2RXH2 1-337 limits assumed): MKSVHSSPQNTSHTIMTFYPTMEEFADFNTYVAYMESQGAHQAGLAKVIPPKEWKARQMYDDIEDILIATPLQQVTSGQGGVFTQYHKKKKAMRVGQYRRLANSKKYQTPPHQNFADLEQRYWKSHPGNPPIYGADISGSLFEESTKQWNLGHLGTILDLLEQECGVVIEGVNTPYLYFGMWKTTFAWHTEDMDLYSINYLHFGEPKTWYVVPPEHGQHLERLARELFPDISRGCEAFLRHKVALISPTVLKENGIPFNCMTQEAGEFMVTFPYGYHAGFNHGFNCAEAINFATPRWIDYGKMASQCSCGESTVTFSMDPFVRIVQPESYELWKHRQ
KAT2A inh: blocks human GCN5L2 histone acetyltransferase. GCN5L2 HAT assay, ThioGlo1 CoA-SH fluorescence. Potency, µM (doses to about 58.9 µM), for the others: at the highest dose activity change, negative = inhibition, actives largely listed as inhibitors. Q92830. 390,000 compounds, 0.21% hits; further: on the % scale 0 is the no-effect control and ±100 the full control effect
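GCN5L2 (20 nM) in 50mM HEPES pH 7.5, 0.1mM EDTA, 0.01% Tween-20 preincubated 15 min with compounds at room temperature. Reaction started with H3(1-25) 75uM, acetyl-CoA 70uM, ThioGlo1 50uM; CoA-thiol fluorescence (Ex340/Em540) read at 0 and 20 min.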
BLM inh: Bloom syndrome helicase (human) inhibition | AID 2528 | Potency, µM (highest dose often 56.1 µM), without a hit: top-dose activity change, negative = inhibition, most hits filed as inhibitors | P54132 | 350,000 compounds, 0.2% hits | recombinant BLM DNA unwinding, fluorescence dequenching;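 further: plate controls were vehicle for no effect and no enzyme for full effect; nearly all actives have a fitted effect of over 35% in size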
RECQ1 inh-1: blocks DNA unwinding by human RECQ1. P46063. RECQ1 DNA unwinding, red fluorescence kinetic read. Potency, µM (titrated, usually from 57.3 µM), without a hit: top-dose activity, negative = inhibition, actives largely listed as inhibitors. 240,000 compounds, 0.54% hits;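 further: plate controls were vehicle for no effect and no enzyme for full effect; nearly all actives have a fitted effect of over 30% in size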
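RECQ1T1 50 nM; forked duplex (20 bp + 30-nt ss tails) 200 nM, ATP 2 mM final; pH 8.0, 2 mM MgCl2, 2.5 ug/ml poly(dI-dC); 15 min compound preincubation; discontinuous kinetic read over 2 h at RT.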
RECQ1 inh conf: confirmation of human RECQ1 helicase inhibitors. shares compounds with RECQ1 inh-1. RECQ1 helicase DNA unwinding, fluorescence. Potency, µM (series often up to 229 µM), for the others: at the highest dose activity change, negative = inhibition, most hits filed as inhibitors. 610 compounds, 28% hits; further: on the % scale 0 is the no-effect control and ±100 the full control effect; nearly all actives have a fitted effect of over 45% in size
ADP FP counter: displaces ADP in a fluorescence polarization counter-screen for RECQ1 hits. AID 2711. shares compounds with RECQ1 inh-1. ADP fluorescence polarization displacement counterscreen. Potency, µM (top dose mostly 228 µM), for the others: at the top dose activity change, negative = inhibition, hits mostly inhibitors. 530 compounds, 27% hits; further: on the % scale 0 is the no-effect control and ±100 the full control effect; nearly all actives have a fitted effect of over 45% in size
RECQ1 inh-2: confirmation of human RECQ1 helicase inhibitors; Potency, µM (highest dose often 119 µM), without a hit: at the top dose activity, negative = inhibition, usual class: inhibitors; AID 504841; 1,100 compounds, 15% hits; recombinant RECQ1 DNA unwinding, red fluorescence; shares compounds with RECQ1 inh-1; further: on the % scale 0 is the no-effect control and ±100 the full control effect; nearly all actives have a fitted effect of over 50% in size
L3MBTL1 inh-2: validation of human L3MBTL1 methyl-lysine binding inhibitors. Potency, µM, actives largely listed as inhibitors. 500 compounds, 91% hits. L3MBTL1 methyl-lysine binding inhibition, biochemical qHTS. AID 540279. shares compounds with L3MBTL1 inh-1; further: nearly all actives have a fitted effect of over 70% in size
AlphaScreen ctr2: counter-screen for L3MBTL1 inhibitors: AlphaScreen signal interference; shares compounds with L3MBTL1 inh-1; AlphaScreen counterscreen, signal inhibition; Potency, µM (titrated, usually from 57.1 µM), for inactives: at the highest dose activity change, negative = inhibition, usual class: inhibitors; 500 tested, under 10 active; AID 602224; further: 0% is about no effect
* hit, by the source's call; i = inactive; ? = inconclusive; · = not tested or not shown; ! = not active in a repeat; [ ] = remark or other dose. Unless noted, the call rests on the fitted dose curve; in most records, active means well fitted curve in the direction sought with a large enough effect; inconclusive means small, poorly fitted or top-dose-only effect, or another doubt; inactive means no such curve, though single readings can be large; an effect the other way counts as inactive or inconclusive. Potency means the concentration at half of the fitted maximal effect.

SMILES	APEX1 inh	L3MBTL1 inh-1	JMJD2E inh	KAT2A inh	BLM inh	RECQ1 inh-1	RECQ1 inh conf	RECQ1 inh-2	others
CC(C)NCC(O)c1ccccc1Cl (centres undefined)	·	·	·	2.3%	-7.9%	·	·	·
NCC(O)c1cccc(O)c1 (centres undefined)	·	·	·	-9.0%	1.9%	·	·	·
CC[C@@]1(O)C(=O)OCc2c1cc1n(c2=O)Cc2cc3c(O)cccc3nc2-1	?	·	·	?	-16.7%	?	·	?
CCOC(=O)C1CCCN(c2ccc([N+](=O)[O-])c3nonc23)C1 (centres undefined)	?	-22.5%	-4.9%	-16.2%	-10.5%	28.2µM*	·	56.2µM*
CCCCn1c(N)c(C(=O)OCC2CCCO2)c2nc3ccccc3nc21 (centres undefined)	-9.8%	·	?	?	-5.4%	?	·	10.0%
CN1C[C@@H](C(=O)N[C@@]2(C)O[C@]3(O)C4CCCN4C(=O)[C@@H](Cc4ccccc4)N3C2=O)C=C2c3cccc4[nH]cc(c34)C[C@@H]21 (some centres undefined)	?	·	?	?	-13.7%	?	?	·	ADP FP counter=7.94µM*
C=CCN1C(=O)/C(=C/c2ccc(N3CCOCC3)o2)C(=O)NC1=S	4.0%	-46.6%	-4.4%	1.4%	-17.0%	0.4%	·	·
CCN(CC)c1ccc(CC2C(=O)N(C)C(=O)N(C)C2=O)cc1	-4.5%	?	-4.4%	2.9%	1.6%	31.6µM*	·	44.7µM*
CC1CCC(C(C)C)C(=O)C1 (centres undefined)	·	·	3.2%	?	-11.9%	8.4%	·	·
O=C1NC(=O)N(c2cccc(Cl)c2)C(=O)/C1=C\c1ccc(Sc2nc3ccccc3[nH]2)o1	?	31.6µM*	?	?	-12.7%	12.6µM*	·	·	L3MBTL1 inh-2=26.7*;AlphaScreen ctr2=-7.8%
COc1ccc2c3c([nH]c2c1)C(C)=NCC3	?	-6.1%	?	?	?	14.1µM*!	-66.6%	50.1µM*	ADP FP counter=17.8µM*
CCOc1ccc(CN(CCc2ccc3c(c2)OCO3)Cc2cc(OC)ccc2O)cc1	·	·	·	-0.3%	-4.1%	·	·	·
COC(=O)C12C/C=C\Cc3ccccc3[C@@H]1CNC2=O (some centres undefined)	-0.7%	·	-8.2%	·	2.8%	0.5%	·	·
C=C1C/C(=C/C)C(=O)O[C@@H]2CCN3CC=C(COC(=O)[C@]1(C)O)[C@@H]23	?	·	-11.6%	·	0.6%	?	·	·
COc1ccc(-c2nc(CN3C(=O)CN=C(c4ccccc4)c4ccccc43)c(C)o2)cc1OC	·	·	·	-1.4%	-3.0%	·	·	·
Cn1c(CNC(=O)c2ccco2)nnc1SCC(=O)N1c2ccccc2Sc2ccccc21	-6.6%	·	3.3%	?	-1.9%	3.1%	-1.4%	·	ADP FP counter=14.1%
O=C(Nc1ccccc1)N1CC2(CCN(C(=O)Oc3ccccc3)CC2)C1	1.9%	·	·	0.9%	-0.8%	-3.3%	·	·
CC(=O)OCC1=C(C(=O)O)N2C(=O)[C@@H](NC(=O)CCC[C@@H](N)C(=O)O)[C@H]2SC1	·	·	·	7.9%	·	·	·	·
c1ccc(C2N3CCCN23)cc1 (centres undefined)	10.7%	-0.2%	5.2%	-28.4%	-0.7%	7.94µM*	13.4%[114 µM]	·	ADP FP counter=-2.3%[91.9 µM]
O=C(c1ccc(CS(=O)(=O)c2ccccc2)o1)N1CCC2(CC1)OCCO2	?	?	-0.9%	-2.4%	-19.1%	?	·	?
CCCc1cc2c(n1CCO)C(C)C1CN(C(=O)c3ccccc3)C(C)(C(=O)OC)C21 (centres undefined)	-2.9%	·	?	·	-1.6%	i	·	·
CN(C)C1C(=O)C(C(N)=O)=C(O)[C@@]2(O)C(=O)C3=C(O)c4c(O)cccc4[C@](C)(O)C3C(O)C12 (some centres undefined)	?	·	8.91µM*	-28.8%	-6.7%	10µM*	-37.6%	·	ADP FP counter=7.08µM*
Oc1ccc2c(c1)[C@@]13CCCCC1[C@@H](C2)N(CC1CCC1)CC3 (some centres undefined)	-6.1%	·	·	-15.3%	-3.1%	-4.9%	·	·
Cc1ccc(C2N3CCCN23)cc1 (centres undefined)	1.2%	·	1.5%	-23.4%	-2.0%	i	·	·
O=C1CC(N2CC=C(c3ccc(F)cc3)CC2)C(=O)N1c1ccc(F)cc1 (centres undefined)	-4.1%	-2.0%	?	0.0%	-7.5%	-1.1%	·	·
C/C=C1/C[C@@H](C)[C@@](C)(O)C(=O)OCC2=CCN3CC[C@@H](OC1=O)[C@@H]23	?	·	·	·	-4.3%	?	·	-0.3%
Cc1cc([C@@H]2CCCN2C)on1	2.7%	·	·	-3.0%	-2.4%	-2.3%	·	·
CCn1nc(-c2cccs2)nc2c(=O)n(C)c(=O)nc1-2	-2.6%	?	?	-16.2%	1.12µM*	3.55µM*	?	·	ADP FP counter=6.8%[91.9 µM]
O=C(O)c1ccccc1-c1c2cc(Br)c(=O)cc-2oc2[c]([Hg])c(O)c(Br)cc12	25.1µM*	·	5.01µM*	3.16µM*!	15.8µM*	25.1µM*	11.2µM*	·	ADP FP counter=0.199µM*
O=C(c1ccc2nc(-c3ccco3)c(-c3ccco3)nc2c1)N1CCC2(CC1)OCCO2	?	28.2µM*	?	-11.2%	28.2µM*	12.6µM*	17.8%[114 µM]	-7.3%	L3MBTL1 inh-2=?;AlphaScreen ctr2=-25.6%
